Bioassay records (PubChem)
Rows were chosen to be rich in hits. Some 14% of all compounds tested hit in one or more screens of this group.
FBPA Giardia inh: inhibitors of Giardia lamblia fructose-1,6-bisphosphate aldolase; AID 2451; A8B2U2; purified Giardia FBPA; 290,000 tested, 0.71% active; Potency, µM (series often up to 59.6 µM), actives largely listed as inhibitors; note: nearly all actives have a fitted effect of over 55% in size
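Giardia FBPA (40 nM reagent) was preincubated 10 min at RT with compound (up to 57.5 uM final), then substrate plus GAPDH/TPI/NAD/arsenate coupling system with diaphorase/resazurin was added; resorufin fluorescence (525/598 nm) was read after 20 min.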
Cycloheximide cs: affects cycloheximide protein synthesis inhibition readout, counter-screen; AID 2314; cell reporter, cycloheximide protein synthesis inhibition counterscreen; 300,000 tested, 12% active; max response, %; in the data active = max response mostly above about 13%, no sharp cut-off; inactive = mostly below about 14%; note: read at 38.3 µM for the half of the compounds with a filed dose
NS1 inh: influenza NS1 inhibition. Potency, µM (series often up to 46.1 µM). 270,000 tested, 0.4% active. AID 2326; calls by dose curve; note: actives are rising curves; nearly all actives have a fitted effect of over 50% in size
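Compounds were scored for reversing the slow growth caused by influenza A NS1 in S. cerevisiae, measured by optical density at 600 nm. Assay medium contained 2% galactose at pH 6.0; NS1-free yeast of the same strain were the positive control.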
Shiga toxin inh: Shiga toxin inhibition. Vero cells, Shiga toxin protein synthesis inhibition reporter. inhibition, % at 38.7 µM. 290,000 tested, 9.2% active; in the data active = inhibition mostly above about 28%, no sharp cut-off; inactive = mostly below about 43%
LmPK inh: LmPK (Leishmania mexicana) enzyme inhibition; Q27686; purified LmPK, Kinase-Glo ATP luminescence, 1 h; Potency, µM (highest dose often 57.5 µM), most hits filed as inhibitors; 290,000 tested, 0.37% active; AID 1721
Target sequence (Q27686 whole entry, looked up): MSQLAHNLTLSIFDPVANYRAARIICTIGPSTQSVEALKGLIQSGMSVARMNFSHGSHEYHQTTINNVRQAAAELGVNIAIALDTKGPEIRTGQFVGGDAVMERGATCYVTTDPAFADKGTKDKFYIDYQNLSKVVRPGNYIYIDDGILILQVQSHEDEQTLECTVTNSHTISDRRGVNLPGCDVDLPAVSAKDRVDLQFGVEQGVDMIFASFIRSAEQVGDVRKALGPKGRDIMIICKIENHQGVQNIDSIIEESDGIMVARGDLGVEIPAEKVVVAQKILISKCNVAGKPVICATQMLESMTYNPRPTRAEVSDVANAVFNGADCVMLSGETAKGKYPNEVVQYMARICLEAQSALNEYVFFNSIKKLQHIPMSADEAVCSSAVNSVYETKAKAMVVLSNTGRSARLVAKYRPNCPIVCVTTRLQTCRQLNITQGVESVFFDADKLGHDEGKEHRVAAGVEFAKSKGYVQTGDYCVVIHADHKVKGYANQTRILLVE
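Purified LmPK (0.1 nM) with 0.5 mM PEP and 0.1 mM ADP in imidazole buffer pH 7.2 with MgCl2/KCl, 1 h at room temperature. ATP formed was read by luciferase luminescence and normalized to no-enzyme and uninhibited controls.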
Of the large screens only hits and unclear results are named; the others gave an inactive call. Unless noted, calls come from the whole dose curve; as a rule, active = well fitted curve in the direction sought with a large enough effect; inconclusive = small, poorly fitted or top-dose-only effect, or another doubt; inactive = no such curve, though single readings can be large; an effect the other way counts as inactive or inconclusive.

O=C(Nc1ccc(F)cc1F)c1cccc(C(=O)Nc2ccc(F)cc2F)n1	none
COc1ccc(OC)c(S(=O)(=O)ON2C(=O)c3ccccc3C2=O)c1	LmPK inh inconclusive
O=C(Cn1ccc2ccccc2c1=O)NCCC(=O)Nc1ccc2c(c1)OCCO2	Cycloheximide cs 23.0
N=c1oc2cc(O)ccc2cc1C(=O)Nc1ccc(F)cc1	Cycloheximide cs 27, Shiga toxin inh 43
Cc1nc2ccc(S(=O)(=O)Nc3cccc(-c4nc5cccnc5s4)c3C)cc2s1	none
CCc1cccc(OCC(O)Cn2c(N3CCCCC3)nc3c2c(=O)[nH]c(=O)n3C)c1 (stereo unspecified)	none
CCCCc1cc(=O)oc2cc(C)cc(OCC(=O)N3CCC(C(=O)O)(c4ccccc4)CC3)c12	none
Clc1ccc(OCc2cn3ccccc3n2)c2ncccc12	FBPA Giardia inh inconclusive, Cycloheximide cs 37, Shiga toxin inh 90
COC(=O)C1=C(C)[C@H](O)[C@@H](C)[C@](C)(c2cc(OC)c(C)c(OC)c2COc2ccccc2)O1	none (no result: Cycloheximide cs, NS1 inh, Shiga toxin inh, LmPK inh)
O=C(N/N=C/C=C\c1ccccc1[N+](=O)[O-])c1cc(-c2ccc3ccccc3c2)n[nH]1	Cycloheximide cs 11.2
CCN(CC)C(=O)Oc1ccc2cc(Br)ccc2c1	Cycloheximide cs 27.6, Shiga toxin inh 122.6
COc1ccc(CN(C)S(=O)(=O)c2nnc(NC(=O)c3ccccc3OC)s2)cc1OC	none
C=CCN1CCN(c2nc3ccccc3nc2C#N)CC1	none (no result: Cycloheximide cs, NS1 inh, Shiga toxin inh, LmPK inh)
O=C(c1cnccn1)N1CCC[C@@]2(CCN(c3cccc(-c4ccccc4)c3)C2)C1	none (no result: Cycloheximide cs, NS1 inh, Shiga toxin inh, LmPK inh)
O=C(Cc1ccc2c(c1)OCCO2)c1c(O)cc(O)cc1O	Cycloheximide cs 32.3, Shiga toxin inh 57.4
CC(C)(C)NC(=O)[C@@H]1C[C@H]2CCCC[C@@H]2CN1C[C@H](O)[C@H](Cc1ccccc1)NC(=O)[C@@H](CC(N)=O)NC(=O)c1ccc2ccccc2n1	none (no result: Cycloheximide cs, NS1 inh, Shiga toxin inh, LmPK inh)
COc1cc(/C=N/NC(=O)c2cc(-c3ccc4c(c3)OCO4)n[nH]2)ccc1O	Cycloheximide cs 16
Cc1nnc(NC(=O)c2ccco2)s1	none
Cc1ccc(-c2cc(C(=O)NC3CCCCC3)no2)cc1	Cycloheximide cs 20.0
Nc1c(C(=O)O)sc2nc3c(cc12)CCCC3	none
CCOc1cc(C(=O)N=c2sccn2C)ccc1OC(F)F	Cycloheximide cs 35 (no result: FBPA Giardia inh)
COc1ccc(NC(=O)/C(C#N)=C/c2ccc[nH]2)c(OC)c1	none (no result: FBPA Giardia inh)
O=C(Nc1ccc(N2CCCC2)cc1)c1ccccc1F	FBPA Giardia inh inconclusive, Cycloheximide cs 43, NS1 inh inconclusive, Shiga toxin inh 43, LmPK inh inconclusive
O=C(COc1ccc(Br)cc1Cl)NC(=S)N1CCc2ccccc21	Cycloheximide cs 35, Shiga toxin inh 50
COc1ccc(OC)c(/C(C)=N/Nc2ccc(C(=O)O)cc2)c1	Cycloheximide cs 38, Shiga toxin inh 55
Cc1ccc(NC(=O)c2ccc(=O)[nH]c2)cc1S(=O)(=O)N1CCCCC1	none
Cc1ccc(C(=O)Cn2cnc3ccccc3c2=O)cc1C	Cycloheximide cs 64.2, Shiga toxin inh 104.1
CC1CN=C(N(C(=O)Nc2ccccc2)c2ccc(S(=O)(=O)N3CCOCC3)cc2)S1 (stereo unspecified)	Cycloheximide cs 18
CC(C)(C)c1cc(C(=O)O)n(Cc2ccc(Cl)cc2Cl)n1	none
COc1cccc(C(=O)N2CCC(n3nccc3NC(=O)CCOc3ccccc3)CC2)c1	Cycloheximide cs 30
COC(=O)c1ccc(C(=O)N=c2sccn2C)cc1	Cycloheximide cs 40, Shiga toxin inh 79
O=C(Nc1ccc2ccccc2c1)NC1CCS(=O)(=O)C1 (stereo unspecified)	Cycloheximide cs 13.6
O=C(O)[C@@H]1[C@@H](C(=O)NCc2ccncc2)[C@@H]2C=C[C@@H]1O2	none (no result: FBPA Giardia inh, Cycloheximide cs, Shiga toxin inh, LmPK inh)
CN(C)/C(=N\S(=O)(=O)c1ccc(Br)cc1)c1ccccc1	none
COCCn1c(/C=C/c2ccccc2)nc2ccccc21	Cycloheximide cs 33.0, Shiga toxin inh 67.7, LmPK inh inconclusive
C=CCn1c(C)cc(C(=O)COC(=O)/C=C/c2cccc(OC)c2)c1C	Cycloheximide cs 27 (no result: NS1 inh)
Cc1ccc(Nc2ccc(C(=O)NCCc3ccccc3)cn2)cc1	Cycloheximide cs 12
CCOc1ccccc1/C=C/c1onc(C)c1S(=O)(=O)N1CCC(C(=O)NC(C)(C)C)CC1	NS1 inh inconclusive (no result: FBPA Giardia inh)
Fc1ccccc1-c1nc(-c2ccccc2)no1	Cycloheximide cs 40, Shiga toxin inh 68, LmPK inh 11µM
COCOc1c2c(c(OCOC)c3c(OCOC)cccc13)/C(=N/N[S+](=O)([O-])c1ccc(C)cc1)C1=C2CCCC1	none (no result: Cycloheximide cs, NS1 inh, Shiga toxin inh, LmPK inh)
O=C(CCN1C(=O)S/C(=C\c2ccc(F)cc2)C1=O)Nc1ccc(O)cc1C(=O)O	none (no result: FBPA Giardia inh)
O=C(NC(=S)NNC(=O)c1ccccc1F)c1cccnc1	FBPA Giardia inh inconclusive, Cycloheximide cs 20, Shiga toxin inh 55
Cc1cccc(CNS(=O)(=O)c2ccc(-c3ccc(=O)[nH]n3)s2)c1	none (no result: FBPA Giardia inh)
N#C/C(=C(/O)c1cccc(F)c1)c1nc2ccccc2s1	Cycloheximide cs 11.6
O=[N+]([O-])c1ccc(N/N=C/c2cn(Cc3ccc(F)cc3)c3ccccc23)nc1	none
COCC(=O)Nc1c(C(=O)Nc2cccc(OC)c2)oc2ccccc12	Cycloheximide cs 47.9, Shiga toxin inh 58.1
O=S(=O)(c1ccccc1)N1CCC2(CC1)CN(c1ncccn1)C2	none (no result: Cycloheximide cs, NS1 inh, Shiga toxin inh, LmPK inh)
C/C(=N\NC(=O)CNC(=O)c1cccs1)c1ccc(Cl)c(Cl)c1	none
CN(C)C=Nc1ccccc1C1C=NNC1=O (stereo unspecified)	Cycloheximide cs 23, Shiga toxin inh 52
CC(C)[C@H](NC(=O)c1ccccc1F)C(=O)Nc1nc2c(s1)CCCC2	Cycloheximide cs 42
CN(CCC(=O)O)S(=O)(=O)c1ccccc1	none (no result: FBPA Giardia inh, Cycloheximide cs, Shiga toxin inh, LmPK inh)
CC(NC(=O)c1ccccc1F)C1CC1 (stereo unspecified)	none
COc1ccc(N=c2cc(-c3ccc(O)cc3)oc3ccccc23)cc1	Cycloheximide cs 42, Shiga toxin inh 12
CCCOC1CCCN(C(=O)CCc2nnc(Cc3cccc(C)c3)o2)C1 (stereo unspecified)	Cycloheximide cs 47, Shiga toxin inh 95
CCOC(=O)C1CCN(C(=O)CCC(=O)NNc2nc3ccccc3c3nc(C)nn23)CC1	none (no result: FBPA Giardia inh)
CCc1ccc(C(=O)N/N=C/c2ccncc2)s1	Cycloheximide cs 23.4
CCN(CC)c1ccc2cc(C(C)=O)c(=O)oc2c1	Shiga toxin inh 80
COc1ccc(-c2ccc(SCC(=O)c3cccs3)nn2)cc1	Cycloheximide cs 34.3, Shiga toxin inh 60.7
CC(=O)[C@H]1[C@H](C#N)CC2C3CC=C4C[C@@H](O)CCC4(C)C3CCC21C (stereo partly specified)	none (no result: NS1 inh, LmPK inh)
CCCc1cc(C(=O)Nc2ccc(OC)cc2[N+](=O)[O-])cs1	Cycloheximide cs 28
O=c1n(-c2ccc(Br)cc2)cnn1-c1ncccc1[N+](=O)[O-]	Cycloheximide cs 31.3, Shiga toxin inh 91.5
CCOC(=O)Nc1sc2c(c1C#N)CCC(C)C2 (stereo unspecified)	Cycloheximide cs 46, Shiga toxin inh 91
O=C1/C(=C/c2cccs2)Cc2ccccc21	Cycloheximide cs 36, Shiga toxin inh 157, LmPK inh inconclusive
CCCOP(=O)(O)c1c([N+](=O)[O-])cc(C(F)(F)F)cc1[N+](=O)[O-] (tested in a mixture with another compound)	Cycloheximide cs 14
CCOC(=O)c1c(-c2ccc(OC)cc2)csc1NC(=O)CNCc1ccco1	FBPA Giardia inh inconclusive
CCN(CC(=O)Nc1ccccc1SC)Cc1nc2ccccc2c(=O)[nH]1	FBPA Giardia inh inconclusive
C=CCn1c(C)cc(C(=O)COC(=O)/C=C/c2ccc(OC)cc2)c1C	none (no result: NS1 inh)
CCCN1CCN(C(=O)Nc2ccc(C(=O)OCC)cc2)CC1	Cycloheximide cs 12
c1ccc(-c2nc(-c3ccccc3)c(Nc3ccc4ccccc4c3)o2)cc1	none (no result: Cycloheximide cs, NS1 inh, Shiga toxin inh, LmPK inh)
Nc1ccccc1C(=O)NCC1(c2ccccc2)CCCC1	none
Cc1c(OC(C)C(=O)N2C[C@H]3C[C@@H](C2)c2cccc(=O)n2C3)ccc2c3c(c(=O)oc12)CCCC3 (stereo partly specified)	none
COc1ccccc1-c1cc(C(=O)NC(C)C)no1	Cycloheximide cs 33.9, Shiga toxin inh 83.0
